Laboratory results: ChEMBL document CHEMBL3988442, “University of Dundee, Small-Polar-MMV Screening Library” (2021)
Screen size: about 48,000 compounds; about 13,000 (27%) showed an effect of 50% or more. This is one part of the list.

What follows are molecules tested on Wolbachia pipientis (assay: Anti-Wolbachia Cell-Based Screen). Conditions: 5 µM.
Assay type: functional
Parameters: scale not given: in the data most compounds retested in dose-response had high values

Going from CCOc1ncccc1C(=O)N1CC=C(c2ccc(O)cc2)CC1 to CCC1c2cccn2CCN1C(=O)c1ccc2nonc2c1 (stereo not drawn), the “Percent Effect” value falls from 32.78% to -3.198%.

First: CCC(C)Nc1ccc(-c2nc(-c3cccc(OC)c3OC)no2)cn1 (stereo not drawn)
Second: CCC(Nc1ccc(Oc2ccc(C#N)cc2OC)cc1)C(N)=O (stereo not drawn)
The “Percent Effect” value of the first is higher: 24.9% for the first, -15.11% for the second.

First: Cc1ccc(NCCCNC(=O)NCc2c(C)cc(C)[nH]c2=O)nc1
Second: CCC1c2ccc(C)n2CCN1C(=O)Cn1cnc2sc(C)cc2c1=O (stereo not drawn)
The “Percent Effect” value of the first is lower: 7.392% for the first, 132.6% for the second.

First: CNC(=O)c1ccc(NC(=O)NC(C)c2cc(C)oc2C)cc1 (stereo not drawn)
Second: CC(C)NC(=O)c1ccc(NC(=O)NC(C)c2ccccn2)cc1 (stereo not drawn)
The “Percent Effect” value of the first is higher: -7.2% for the first, -7.886% for the second.

Going from CC(=O)c1ccc(NC(=O)NC(C(=O)N(C)C)C(C)C)cc1 (stereo not drawn) to CC(=O)c1ccc(NC(=O)N[C@H](C(=O)O)C(C)C)cc1, the “Percent Effect” value rises from -8.422% to 99.56%.

Going from CC(C)C(NC(=O)Nc1ccc(F)cc1)C(=O)N(C)C (stereo not drawn) to CC(Cn1cccn1)NC(=O)Nc1ccc(F)cc1 (stereo not drawn), the “Percent Effect” value falls from 92.8% to 5.847%.

First: CC(=O)c1ccc(NC(=O)NC(C)c2ccc3c(c2)CC(=O)N3)cc1 (stereo not drawn)
Second: CC(=O)c1ccc(NC(=O)C(NC(=O)Nc2ccccc2)C(C)C)cc1 (stereo not drawn)
The “Percent Effect” value of the first is lower: 0.8032% for the first, 128.1% for the second.

Compared with CC(C)[C@H](NC(=O)NC1CCS(=O)(=O)C1)C(=O)Nc1cccnc1 (stereo partly drawn), CC(C)Oc1ncccc1CNC(=O)C1CCCN(C(=O)C2CC2)C1 (stereo not drawn) is lower in “Percent Effect” value: 9.774% for the first, -12.74% for the second.

First: CN1C(=O)CC(C(=O)O)C12CCN(Cc1ccc(Cl)c(Cl)c1)CC2 (stereo not drawn)
Second: N#Cc1ccccc1N1CCCN(CC(=O)Nc2ccccc2Cl)CC1
The “Percent Effect” value of the first is lower: -9.214% for the first, 11.85% for the second.

First: Cc1cccc(-c2noc([C@@H]3C[C@@H](O)CN3C)n2)c1
Second: Cc1cccc(-c2noc(CN3CCCC(Cn4cncn4)C3)n2)c1 (stereo not drawn)
The “Percent Effect” value of the first is lower: -0.5094% for the first, 6.393% for the second.

First: CC(C)NC(=O)c1ccc2c(c1)C(c1nc[nH]n1)CN2S(C)(=O)=O (stereo not drawn)
Second: CC(C)Nc1cc(-c2c[nH]nc2C2CCN(C(=O)C3CC3)C2)ccn1 (stereo not drawn)
The “Percent Effect” value of the first is lower: 2.921% for the first, 259.2% for the second.

First: COc1cccc(COCC(=O)N2CCN(CC(C)(C)O)CC2)c1
Second: COc1ccc(OC)c(C2CCN(C(=O)C3CCN(C(C)C)CC3)C2)c1 (stereo not drawn)
The “Percent Effect” value of the first is higher: -0.1486% for the first, -6.334% for the second.

First: O=C(O)C(F)(F)F.O=S(=O)(c1cccs1)N1CCCn2cnc(CO)c2C1
Second: CCS(=O)(=O)N1CCCn2cnc(COc3cccnc3)c2C1.O=C(O)C(F)(F)F
The “Percent Effect” value of the first is lower: -6.746% for the first, 90.76% for the second.

First: O=C(O)C(F)(F)F.O=C(O)C(F)(F)F.c1cnc(NCc2ncn3c2CN(Cc2cccnc2)CCC3)nc1
Second: O=C(O)C(F)(F)F.O=C(O)C(F)(F)F.c1cc(CN2CCCn3cnc(COCC4CC4)c3C2)ccn1
The “Percent Effect” value of the first is higher: 4.407% for the first, -1.984% for the second.

Compared with Fc1cnc(N2CCCn3cnc(COc4cccnc4)c3C2)nc1.O=C(O)C(F)(F)F, CN(C)CCOCc1ncn2c1CN(c1ncc(F)cn1)CCC2.O=C(O)C(F)(F)F is lower in “Percent Effect” value: 88.73% for the first, -8.613% for the second.

Compared with O=C(O)C(F)(F)F.O=S(=O)(C1CC1)N1CCCn2cnc(COc3cccnc3)c2C1, O=C(O)C(F)(F)F.O=S(=O)(Cc1ccccc1)N1CCCn2cnc(CN3CCCC3)c2C1 is lower in “Percent Effect” value: 121.6% for the first, -19.91% for the second.

Going from CN(C)C(=O)COCc1ncn2c1CN(c1ncc(F)cn1)CCC2 to CC(C)CNc1cc(-c2c[nH]nc2C2CCN(C(=O)C3CC3)C2)ccn1 (stereo not drawn), the “Percent Effect” value rises from 5.015% to 239.9%.

Compared with O=S(=O)(NC(CO)Cc1c[nH]c2ccccc12)c1cncc(F)c1 (stereo not drawn), O=C1CC(C(=O)Nc2nnc(-c3ccoc3)[nH]2)c2ccccc2N1 (stereo not drawn) is lower in “Percent Effect” value: 0.282% for the first, -8.464% for the second.

First: O=C(CCc1nc(Cl)n[nH]1)N1C[C@@H](CN2CCCCC2)[C@@H](CO)C1
Second: CN(C)c1ccccc1C(=O)N1C[C@@H](CN2CCCCC2)[C@@H](CO)C1
The “Percent Effect” value of the first is higher: 12.3% for the first, -1.886% for the second.

First: Cc1cc2c(=O)n(CC(=O)N3CCn4cccc4C3C(C)C)cnc2s1 (stereo not drawn)
Second: CCCC1c2cccn2CCN1C(=O)Cn1cnc2sc(C)cc2c1=O (stereo not drawn)
The “Percent Effect” value of the first is lower: 139.9% for the first, 146.6% for the second.

Going from CCN1CCC(CC(=O)N2CCn3cccc3C2c2cccnc2)CC1 (stereo not drawn) to Cc1ncsc1CCC(=O)N1CCn2cccc2C1c1cccnc1 (stereo not drawn), the “Percent Effect” value rises from -1.172% to 2.617%.

Compared with Cc1cc2c(=O)n3c(nc2s1)CCN(C(=O)c1ccncc1)CC3, Cc1nc(NC(=O)C(C)N2CCN(c3ccccc3F)CC2)sc1C (stereo not drawn) is higher in “Percent Effect” value: -15.49% for the first, 2.631% for the second.

First: CCCC1c2cccn2CCN1C(=O)c1cc(CC)no1 (stereo not drawn)
Second: CCc1cc(C(=O)N2CCC(C3CCN(c4ncccn4)CC3)C2)on1 (stereo not drawn)
The “Percent Effect” value of the first is higher: 123.5% for the first, -2.788% for the second.

First: CNC(=O)C1CCCCN1C(=O)CCn1cnc2sccc2c1=O (stereo not drawn)
Second: Cc1nc(NC(=O)C2CCCN(C(N)=O)C2)sc1-c1ccccc1 (stereo not drawn)
The “Percent Effect” value of the first is lower: 2.602% for the first, 3.163% for the second.

First: COC(=O)CCNC(=O)c1nnn(-c2ccccc2)c1C(F)(F)F
Second: NC(=O)C1CCCN1Cc1ccccc1NC(=O)CC(F)(F)F (stereo not drawn)
The “Percent Effect” value of the first is lower: -9.818% for the first, -9.794% for the second.

Going from CS(=O)(=O)N1CCCCCC1C1CCN(Cc2nc(C3CC3)no2)CC1 (stereo not drawn) to c1ncn(CC2CCCN(Cc3nc(C4CC4)no3)C2)n1 (stereo not drawn), the “Percent Effect” value rises from -7.435% to -1.701%.

Cc1nc(NC(=O)CN2C(=O)c3ccccc3NC2C(C)C)sc1C (stereo not drawn) and Cc1nc(NC(=O)CCN2C(=O)c3ccccc3NC2C(C)C)sc1C (stereo not drawn) are the same in “Percent Effect” value: 126.1% for the first, 126.1% for the second.

Compared with Cc1nc(NC(=O)CN2CCc3c(nc(C(C)C)n3C)C2)sc1C, Cc1nc(NC(=O)CN2CCOC(Cn3cccn3)C2)sc1C (stereo not drawn) is lower in “Percent Effect” value: -4.598% for the first, -8.379% for the second.

Compared with Cc1cc(C2CCCN(CC(=O)Nc3nc4c(s3)CCC4)C2)n[nH]1 (stereo not drawn), O=C(CN1CCCC(c2ccn[nH]2)C1)Nc1nc2c(s1)CCC2 (stereo not drawn) is lower in “Percent Effect” value: 7.579% for the first, -12.59% for the second.

First: CC(C)C1Nc2ccccc2C(=O)N1CC(=O)Nc1nc2c(s1)CCC2 (stereo not drawn)
Second: Cc1cc(C2CCCN2C(=O)NCc2cccnc2OC(C)C)on1 (stereo not drawn)
The “Percent Effect” value of the first is higher: 128.1% for the first, 10.48% for the second.

Compared with Cc1cc(NCC(=O)N(C)CC(F)(F)F)c(C(N)=O)cc1F, Cc1nc(C)n(CC2CN(Cc3cccnc3)Cc3nccn3C2)n1.O=C(O)C(F)(F)F.O=C(O)C(F)(F)F (stereo not drawn) is higher in “Percent Effect” value: -3.816% for the first, 6.866% for the second.

Going from O=S(=O)(Nc1ccon1)c1cc(Cl)cc2c1OCC2 to O=c1[nH]c(-c2ccc(Cl)cc2)nc2c1CCNC2, the “Percent Effect” value falls from 4.815% to -17.05%.

First: CCCS(=O)(=O)N(C)C(=O)CCc1ccsc1
Second: CCC[C@H]1CN(CCS(C)(=O)=O)C[C@@H]1NC(=O)c1ccccn1
The “Percent Effect” value of the first is lower: -1.511% for the first, 20.97% for the second.

Compared with CCc1ccc(CN2Cc3nccn3CC(Cn3cncn3)C2)o1.O=C(O)C(F)(F)F (stereo not drawn), O=C(O)C(F)(F)F.c1csc(CN2Cc3nccn3CC(Cn3cncn3)C2)c1 (stereo not drawn) is lower in “Percent Effect” value: 101.6% for the first, 90.09% for the second.

Going from Cc1nc(C)n(CC2CN(Cc3ccncc3)Cc3nccn3C2)n1.O=C(O)C(F)(F)F.O=C(O)C(F)(F)F (stereo not drawn) to O=C(O)C(F)(F)F.O=C(O)C(F)(F)F.c1cc(CN2Cc3nccn3CC(Cn3cncn3)C2)ccn1 (stereo not drawn), the “Percent Effect” value rises from -4.303% to 106.6%.

Going from O=C(O)C(F)(F)F.O=C(O)C(F)(F)F.c1cncc(CN2Cc3nccn3CC(Cn3cccn3)C2)c1 (stereo not drawn) to O=C(O)C(F)(F)F.c1cncc(CN2Cc3nccn3CC(Cn3cncn3)C2)c1 (stereo not drawn), the “Percent Effect” value rises from 90.07% to 126.5%.

First: CC(=O)N1[C@H](Cn2cncn2)C[C@@H]2CN(Cc3cccnc3)CC[C@@H]21.O=C(O)C(F)(F)F.O=C(O)C(F)(F)F
Second: O=C(O)C(F)(F)F.c1csc(CN2Cc3nccn3CC(Cn3cncn3)C2)n1 (stereo not drawn)
The “Percent Effect” value of the first is higher: -6.622% for the first, -6.751% for the second.

First: CSc1ccc(CN(C(=O)c2cc(C)[nH]c(=O)c2)C2CC2)cc1
Second: Cc1ccc(-c2nc(CN3CCCC(Cn4cncn4)C3)co2)cc1 (stereo not drawn)
The “Percent Effect” value of the first is lower: 12.75% for the first, 142.7% for the second.

Compared with COC(C)(C)c1noc(C2(C#N)CCCCC2)n1, Cc1cc(CN2CCCC(Cn3cncn3)C2)no1 (stereo not drawn) is higher in “Percent Effect” value: -1.328% for the first, 117% for the second.

First: CCOC(=O)NC(CNC(=O)c1ncccn1)CC(C)C (stereo not drawn)
Second: CN1CCCC(C(=O)N2CCC(Oc3ncccn3)CC2)C1 (stereo not drawn)
The “Percent Effect” value of the first is lower: 3.45% for the first, 16.76% for the second.

First: CNC(=O)[C@@H](c1ccccc1OC)N1CCC[C@H]1C(=O)NC(C)(C)C.Cl
Second: COc1ccccc1-c1nnc([C@H]2CCN(C(=O)C3CC3)C2)o1
The “Percent Effect” value of the first is higher: 1.665% for the first, -2.817% for the second.

Compared with Cc1nc(C)n(CC2CN(Cc3cccs3)Cc3nccn3C2)n1.O=C(O)C(F)(F)F (stereo not drawn), Cc1nc2ccccc2nc1CN1CCCC(Cn2cncn2)C1 (stereo not drawn) is lower in “Percent Effect” value: 12.7% for the first, -7.654% for the second.

Going from CC(C)Nc1cc(-c2c[nH]nc2C2CCN(C(=O)C3CCC3)C2)ccn1 (stereo not drawn) to CCn1c(CC2CCN(C(=O)c3cc(C(C)C)n[nH]3)CC2)n[nH]c1=O, the “Percent Effect” value falls from 269% to -9.861%.

First: CCN(CC)CCn1cnc(-c2ccccc2)c1-c1cnc(C)s1
Second: c1ccc(-c2nc(CN3CCCC(Cn4cncn4)C3)no2)cc1 (stereo not drawn)
The “Percent Effect” value of the first is lower: -4.484% for the first, -1.614% for the second.

First: Cc1cc(CN2CCCC2Cn2cncn2)no1 (stereo not drawn)
Second: Cc1cc(CN2CCCC(Cn3cncn3)C2)on1 (stereo not drawn)
The “Percent Effect” value of the first is lower: 1.75% for the first, 123.2% for the second.

First: c1ccc(-c2cc(CN3CCCC(Cn4cncn4)C3)on2)cc1 (stereo not drawn)
Second: c1ccc(-c2nc(CN3CCCC(Cn4cncn4)C3)co2)cc1 (stereo not drawn)
The “Percent Effect” value of the first is higher: 156.9% for the first, 5.722% for the second.

First: Cc1cc(NC(=O)CN2CCCC(Cn3cncn3)C2)no1 (stereo not drawn)
Second: Cc1cc(NC(=O)CN2CCCC(Cn3cncn3)C2)on1 (stereo not drawn)
The “Percent Effect” value of the first is lower: -8.5% for the first, 0.4633% for the second.

Going from COc1ccc(OC)c2c(C)cc(N(CCO)CCO)nc12 to Cc1ccoc1-c1nnc(CN2CCCC(Cn3cncn3)C2)o1 (stereo not drawn), the “Percent Effect” value rises from -7.73% to -5.411%.

First: Fc1ccc(-c2nnc(CN3CCOC(Cn4cncn4)C3)o2)cc1 (stereo not drawn)
Second: Fc1ccc(-c2nnc(CN3CCCC(Cn4cncn4)C3)o2)cc1 (stereo not drawn)
The “Percent Effect” value of the first is lower: -1.88% for the first, 112.2% for the second.
